# Screening data as filed in PubChem BioAssay.
# SARS PLP yeast: qHTS of Yeast-based Assay for SARS-CoV PLP. S. cerevisiae expressing SARS-CoV PLpro, growth rescue. Potency, µM (top dose mostly 32.9 µM), inactives show top-dose activity, positive = growth rescue, most hits filed as activators. 0.19% of 330,000 active. AID 485353, 2010; calls by dose curve; note: potency is the fitted concentration of half-maximal effect; 0% is about no effect; nearly all actives have a fitted effect of over 55% in size
# AMA1-RON2 inh: qHTS for Inhibitors of AMA1-RON; Towards Development of Antimalarial Drug Lead: Primary Screen. Plasmodium falciparum AMA1 (3D7) - RON2 peptide interaction. AlphaScreen AMA1-biotinylated RON2 peptide binding. Potency, µM (doses to about 58.2 µM), for inactives: at the top dose activity change, negative = inhibition, most hits filed as inhibitors. 0.2% of 360,000 active. AID 720542, 2013;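 note: potency is the fitted concentration of half-maximal effect; 0% = vehicle wells and -100% = peptide control; nearly all actives have a fitted effect of over 45% in size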
#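 AMA1 (3D7) with his tag at 25 nM final met compounds first, then biotinylated RON2 peptide at 25 nM; detection used donor plus acceptor beads, 10 µg/mL apiece, read by AlphaScreen after 30 min at room temperature.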
# Cycloheximide cs: Cycloheximide Counterscreen for Small Molecule Inhibitors of Shiga Toxin | cell reporter, cycloheximide protein synthesis inhibition counterscreen | max response, % | 12% of 300,000 active; in the data active = max response mostly above about 13%, no sharp cut-off; inactive = mostly below about 14%; note: read at 38.3 µM for the half of the compounds with a filed dose; 0% is about no effect
# Pf growth 48h: Primary qHTS for delayed death inhibitors of the malarial parasite plastid, 48 hour incubation; 5.9% of 310,000 active; P. falciparum luciferase growth in erythrocytes, 48 h; Potency, µM (top dose mostly 28.7 µM), without a hit: at the top dose activity change, negative = inhibition, most hits filed as inhibitors; note: potency is the fitted concentration of half-maximal effect; % is set by controls: 0 for no effect and ±100 for the full control effect
#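 Compounds are pin-transferred into medium, infected erythrocytes (2% hematocrit, 0.1% parasitemia final) are added, and plates sit one parasite generation at 37 C in 5% CO2. Detection reagent is then added and luminescence measured.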
# Pf growth 96h: Primary qHTS for delayed death inhibitors of the malarial parasite plastid, 96 hour incubation; P. falciparum luciferase reporter growth, 96 h; Potency, µM (highest dose often 28.7 µM), for inactives: at the top dose activity change, negative = inhibition, most hits filed as inhibitors; 6.9% of 320,000 active; AID 504834, 2011; note: potency is the fitted concentration of half-maximal effect; % is set by controls: 0 for no effect and ±100 for the full control effect
#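 Two parasite generations (96 h, 37 C, 5% CO2) of compound exposure in infected erythrocytes (0.05% parasitemia, 2% hematocrit). Luciferase-reporter P. falciparum; decreased luminescence indicates inhibited growth, aimed at apicoplast-acting delayed death.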
# Shiga inhibitor: A qHTS for Small Molecule Inhibitors of Shiga Toxin. AID 2315, 2010. 9.2% of 290,000 active. inhibition, % at 38.7 µM. Vero cells, Shiga toxin protein synthesis inhibition reporter; in the data active = inhibition mostly above about 28%, no sharp cut-off; inactive = mostly below about 43%; note: 0% is about no effect
# * = called active by the depositor; i = inactive; ? = inconclusive; . = no result shown; [ ] = dose if it differs, or a comment. Compounds with a hit are over-represented: about 19% of the library has one in this group of screens. Unless noted, calls come from the whole dose curve; as a rule, active = well fitted curve in the direction sought with a large enough effect; inconclusive = small, poorly fitted or top-dose-only effect, or another doubt; inactive = no such curve, though single readings can be large; an effect the other way counts as inactive or inconclusive.
SMILES,SARS PLP yeast,AMA1-RON2 inh,Cycloheximide cs,Pf growth 48h,Pf growth 96h,Shiga inhibitor
Cc1nc(N2CCC(C)CC2)c2c(C)c(C(=O)Nc3ccc(C(F)(F)F)cc3)sc2n1,0%,-4%,12,0.21µM*,?,2
O=C(NC1CC1)c1cccc(NC(=O)C2CCCCC2)c1,.,2%,.,.,.,.
O=C(N/N=C1\CCCc2ccccc21)c1ccc([N+](=O)[O-])cc1Cl,-2%,7%,10,?,7%,67
Clc1ccc2nc(N3CCN(c4ccccc4)CC3)sc2c1,?,0%,37*,i,.,135*
CCc1ccccc1N(CC(=O)O)S(C)(=O)=O,10%,0%,-2,11%,15µM*,0
O=C1C=C(c2cccc(Cl)c2)C[C@@H](c2ccc3c(c2)OCO3)C1,-2%,-18%,.,?,?,.
O=C(CSc1ccccc1)Nc1nc2ccccc2[nH]1,-6%,30%,28*,123%,125%,84*
Cc1c(C=O)c2ccccc2n1CC(=O)N1CCc2ccccc2C1,7%,-7%,-2,-6%,?,-6
O=C1NC(c2cccc3ccccc23)Nc2ccc(Cl)cc21 (stereo not drawn),.,13%,.,.,.,.
Cc1ccc(C(=O)ONC(=O)c2ccc(Cl)cc2)cc1[N+](=O)[O-],-5%,0%,21*,-3%,23%,34*
N#C/C(=C\c1c(N2CCCCCC2)nc2ccccn2c1=O)C(N)=O,0%,-4%,-2,-2%,-19%,4
COc1ccc(CN2CC=C(c3ccc(F)cc3)CC2)cc1Br,5%,0%,-1,0%,-3%,-4
Cc1ccc(-n2c(NN)nc3ccccc3c2=O)c(C)c1,10%,31%,-6,?,9.3µM*,-8
O=C(Nc1ncnc2c1ncn2[C@@H]1O[C@@H]2COP(=O)(O)O[C@H]2[C@H]1O)c1ccccc1,.,.,-7,.,.,-11
COc1ccccc1CN(Cc1cc2cc3c(cc2[nH]c1=O)OCCO3)Cc1nnnn1Cc1ccco1,-4%,-75%,-2,?,1µM*,-13
Cn1nnnc1Sc1ncnc2scc(-c3cccc(S(C)(=O)=O)c3)c12,-5%,.,.,10µM*,?,.
Cc1ccc(-c2cc(C(F)(F)F)n3nc(C(=O)NCCCn4ccnc4)cc3n2)cc1C,-4%,3%,2,?,?,-8
CCOC(=O)/C(C#N)=C1\SS/C(=C(/C#N)C(=O)OCC)S1,-4%,.,35*,7%,1%,50*
CN(C)c1ccc(/C(=N\O)C(F)(F)F)cc1,-4%,-6%,14,13%,-4%,23
COc1ccccc1C(=O)OCc1nc(N)nc(Nc2ccccc2C)n1,-14%,12%,36*,47%,60%,43
C=CCn1c(SCc2c(C)noc2C)nc2ccccc2c1=O,-9%,-2%,-6,.,13µM*,-20
CC(=O)c1ccc(NC(=O)C[n+]2ccccc2)cc1,-4%,3%,-1,-8%,?,-5
COn1c(-c2ccccc2)nc2ncccc21,-3%,7%,4,25%,28%,-5
CC(C)OC(=O)c1ccc(COC(=O)c2cnccn2)cc1,0%,4%,6,-2%,10%,49
O=C(NC(=S)Nc1ccccc1Br)c1ccco1,0%,3%,54*,-6%,?,99*
SMILES,SARS PLP yeast,AMA1-RON2 inh,Cycloheximide cs,Pf growth 48h,Pf growth 96h,Shiga inhibitor
COc1cccc(C(=O)Nc2ccc(NC(=O)C3CC3)cn2)c1,-2%,-15%,29*,152%,8.3µM*,70*
CCC[C@H]1CN(Cc2ccccc2)C(=O)[C@@H]1CC(=O)NC,.,-8%,.,.,.,.
Cc1ccc(NC(=O)Cc2ccc3c(c2)CCCC3)cc1C,4%,6%,23*,-7%,-1%,-14
O=c1c2nnn(Cc3ccccc3)c2ncn1-c1ccccc1,1%,7%,0,6%,4%,-7
CCCCOC(=O)Nc1ccc(N(C)C)cc1,10%,?,80*,348%,25%,116*
CCNc1nnc(SCC(=O)N2c3ccccc3NC(=O)CC2C)s1 (stereo not drawn),-4%,-4%,.,-21%,?,.
Cc1ccc(NC2=CC(=O)C(=O)c3ccccc32)c(C)c1,-7%,-4%,.,0.83µM*,0.59µM*,.
CCN(CC1CCCO1)C(=O)CCc1nnc(CCc2ccccc2)o1 (stereo not drawn),.,-7%,.,.,.,.
Cc1ccc2c(COC(=O)C3=COCCO3)cc(=O)oc2c1,-4%,0%,64*,.,?,89*
CCc1nnc(SCC(=O)Nc2ccccc2)n1CC1CCCO1 (stereo not drawn),-2%,-5%,-2,11%,17%,-4
Cc1ccc(C(=O)Nc2nnc(-c3ccco3)o2)cc1C,6%,40%[2.32 µM],22*,20%,?,57*
Cc1c(Cl)c(C(=O)N2CCCCCC2)nn1C,-4%,6%,2,5%,10%,19
O=C(COc1ccc(S(=O)(=O)N2CCOCC2)cc1)Nc1ccc(Br)cc1,-1%,-9%,.,.,.,.
CC(C)Cc1ccc(C(=O)NCCOc2ccccc2)o1,-3%,-4%,29*,202%,36%,80*
CC(C)C(NC(=O)c1ccc2c(c1)OCCO2)c1nc2ccccc2[nH]1 (stereo not drawn),-5%,-3%,-10,24%,28%,21
O=C(O)c1ccc(-c2ccc3cc(C45CC6CC(CC(C6)C4)C5)c(O)cc3c2)cc1,.,.,45*,.,.,28*
O=c1[nH]ncc(NCCCO)c1Cl,-5%,-15%,-2,19%,11%,-2
COc1cccc(C(=O)Nc2ccc(Oc3cccc(C(F)(F)F)c3)nc2)c1,-2%,5%,1,9.3µM*,?,-4
Cc1ccc2nc(Cl)c(/C=N/n3c(C)nnc3C)cc2c1,-1%,-11%,9,24%,4%,19
CC(=O)c1cccc(NC(=O)c2cc(C(C)C)on2)c1,-4%,-4%,40*,.,-15%,84*
Cc1cccc(NC(=S)NC(=O)c2oc3ccccc3c2C)n1,2%,-1%,38*,66%,32%,56*
CCOc1ccccc1Nc1nc(-c2cccnc2)cs1,-6%,-22%,-1,13µM*,0%,-3
NNc1nc2ccc(Cl)cc2s1,-34%,20%,42*,84%,0%,83*
CCOC(=O)c1c(C)n(C)c2ccc(OC)c(NC(=O)CN3CCN(Cc4ccccc4)CC3)c12,4%,-1%,-3,10µM*,26%,-13
O=C(Nc1ccc2c(c1)CCC2)c1cc2ccccc2o1,-20%,9%,65*,.,-75%,55*
